Laboratory results published in PubChem BioAssay (EPA / NIEHS).
Activity calls are given as the source filed them. The calls were made as follows: active = hit-call score of the fitted dose curve at least 0.9, where 1 is the maximum; inactive = score below 0.9.

Experiments:
[1] = ATG_CRE_CIS: Attagene CIS-FACTORIAL HepG2 Assay for human cAMP Responsive Element (CRE) binding protein 3 (AID 2282926); conditions: HepG2 CRE cis-reporter, Attagene multiplexed mRNA; actives raise or lower the signal
In short: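 HepG2 cells transiently transfected with a multiplexed reporter library (CRE-driven unit among them) were dosed for 24 h. Reporter mRNA was quantified by RT-PCR, fluorescent labelling, HpaI digestion and capillary electrophoresis, with bidirectional fitting against DMSO baseline.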

[2] = target: CCAAT/enhancer-binding protein beta (Homo sapiens) (UniProt P17676); experiment: ATG_C_EBP_CIS: Attagene CIS-FACTORIAL HepG2 Assay for human CCAAT/Enhancer Binding Protein (C/EBP) beta (AID 2282927); conditions: HepG2 Attagene cis-factorial transcription factor reporter; actives raise or lower the signal
In short: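 Following a 24 h incubation with test chemical, transfected HepG2 cells yielded RNA whose reporter transcripts were quantified by RT-PCR and fluorescent capillary electrophoresis, with DMSO serving as baseline for bidirectional fitting.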

[3] = ATG_CMV_CIS: Attagene CIS-FACTORIAL HepG2 Assay for human CMV (Internal Marker) (AID 2282928); conditions: HepG2 CMV promoter reporter, transcription factor profiling; actives raise or lower the signal;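 also: endpoint acts as a background internal control marker rather than a target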
In short: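 Cell system: HepG2, transiently transfected multiple reporter units under cis promoters. Exposure: 24 h. Detection: RT-PCR, FAM labeling, HpaI digestion, capillary electrophoresis. Analysis: bidirectional, DMSO baseline.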

[4] = ATG_DR4_LXR_CIS: Attagene CIS-FACTORIAL HepG2 Assay for human Liver X Receptor (LXR), DR4 submotif (AID 2282929); conditions: HepG2 Attagene DR4 cis-reporter, mRNA transcription; actives raise or lower the signal
In short: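 Transiently transfected HepG2 liver cells; cis-regulated reporters; 24 h dosing. RT-PCR plus CE read-out of reporter mRNA. DMSO baseline, bidirectional curve fitting.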

[5] = target: Aryl hydrocarbon receptor (Homo sapiens) (UniProt P35869); experiment: ATG_Ahr_CIS: Attagene CIS-FACTORIAL HepG2 Assay for human Aryl Hydrocarbon Receptor (Ahr) (AID 2282930); conditions: HepG2 AhR cis-factorial reporter transcription; actives raise or lower the signal
In short: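 Values derive from bidirectional fitting against DMSO negative control. Underlying signal: cis-element reporter mRNA in transiently transfected HepG2, harvested 24 h post-dose and measured by RT-PCR plus capillary electrophoresis.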

[6] = ATG_AP_1_CIS: Attagene CIS-FACTORIAL HepG2 Assay for human Activator Protein 1 (AP-1) (AID 2282931); conditions: HepG2 Attagene cis-factorial AP-1 reporter mRNA; actives raise or lower the signal
In short: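 We transfected HepG2 cells transiently with a set of cis-regulated reporter transcription units, dosed them for 24 h, and quantified reporter mRNA via RT-PCR and capillary electrophoresis, scoring gain or loss of signal relative to DMSO.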

[7] = ATG_AP_2_CIS: Attagene CIS-FACTORIAL HepG2 Assay for human Activator Protein 2 (AP-2) (AID 2282932); conditions: HepG2 AP-2 cis-reporter, Attagene transcription factor profiling; actives raise or lower the signal
In short: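 HepG2 cells were transiently transfected with multiple cis-promoter reporter transcription units and dosed for 24 h. Reporter mRNA was measured by RT-PCR with capillary electrophoresis fluorescence; bidirectional fits relative to DMSO baseline.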

[8] = ATG_BRE_CIS: Attagene CIS-FACTORIAL HepG2 Assay for human Bone Morphogenetic Protein (BMP) Response Element (BRE) (AID 2282933); conditions: HepG2 BMP response element reporter, Attagene transcription factor profiling; actives raise or lower the signal
In short: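 Transient MRTU transfection of human HepG2 liver cells; 24 h compound treatment; total RNA isolated, reverse-transcribed, PCR-amplified, 6-FAM labelled, HpaI-cut, capillary electrophoresis. DMSO = negative control/baseline, bidirectional fit.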

[9] = target: Retinoic acid receptor alpha (Homo sapiens) (UniProt P10276); experiment: ATG_DR5_RAR_CIS: Attagene CIS-FACTORIAL HepG2 Assay for human Retinoic Acid Receptor Alpha (RARE), DR5 submotif (AID 2282934); conditions: HepG2 Attagene cis-factorial RARE DR5 reporter, mRNA; actives raise or lower the signal;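 as to AC50: reporter responds to endogenous RAR alpha beta and gamma in HepG2 not RARA alone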
In short: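 Endpoint fitted in both directions relative to DMSO as negative control. It reflects DR5 cis-element reporter mRNA induction in transiently transfected HepG2 cells, measured 24 h after dosing through RT-PCR and fluorescent capillary electrophoresis.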

[10] = target: Transcription factor E2F1 (Homo sapiens) (UniProt Q01094); experiment: ATG_E2F_CIS: Attagene CIS-FACTORIAL HepG2 Assay for human E2F Transcription Factor 1 (AID 2282935); conditions: HepG2 Attagene cis-reporter, E2F reporter RNA transcripts; actives raise or lower the signal
In short: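 HepG2 cells transiently transfected with multiplexed cis-element reporter units, dosed for 24 h. Reporter mRNA measured by RT-PCR, 6-FAM primer-extension labeling, HpaI digestion and capillary electrophoresis; bidirectional fit versus DMSO baseline.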

[11] = ATG_E_Box_CIS: Attagene CIS-FACTORIAL HepG2 Assay for human Enhancer Box (E-box) (AID 2282936); conditions: HepG2 E-box cis-reporter transcription, actives raise or lower the signal
In short: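 HepG2 cells transiently transfected with multiplexed cis-element reporter units sensing endogenous transcription factor activity; 24 h compound exposure. Reporter mRNA measured by RT-PCR, 6-FAM primer extension, HpaI digestion and capillary electrophoresis; bidirectional fit versus DMSO.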

[12] = ATG_M_61_CIS: Attagene CIS-FACTORIAL HepG2 Assay for M61 Transcription Factor (Internal Marker) (AID 2282937); conditions: HepG2 Attagene CIS-FACTORIAL M61 internal marker reporter; actives raise or lower the signal
In short: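 Multiplexed reporter mRNA assay, HepG2 human hepatoma cells, 24 h treatment. Signal: FAM-labelled, HpaI-digested RT-PCR fragments by CE. Fit: bidirectional, baseline DMSO.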

[13] = ATG_EGR_CIS: Attagene CIS-FACTORIAL HepG2 Assay for human Early Growth Response 1 (EGR1) (AID 2282938); conditions: HepG2 Attagene CIS-FACTORIAL EGR reporter mRNA; actives raise or lower the signal
In short: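 Multiplexed cis-reporter system in human hepatoma HepG2 cells, transiently transfected. Cells are dosed for 24 h; reporter transcripts are amplified, fluorescently tagged and sized by capillary electrophoresis, with DMSO as negative control.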

[14] = ATG_Ets_CIS: Attagene CIS-FACTORIAL HepG2 Assay for human Erythroblast Transformation Specific (ETS) (AID 2282941); conditions: HepG2 ETS cis-reporter transcription, actives raise or lower the signal
In short: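 After transient cis-reporter transfection, HepG2 cells receive test chemical for 24 h. Reporter mRNA levels, measured by RT-PCR and capillary electrophoresis fluorescence, are analysed bidirectionally relative to the DMSO baseline.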

[15] = target: Hepatocyte nuclear factor 3-beta (Homo sapiens) (UniProt Q9Y261); experiment: ATG_FoxA2_CIS: Attagene CIS-FACTORIAL HepG2 Assay for human Forkhead box A2 (FOXA2) (AID 2282942); conditions: HepG2 cis-reporter transcription factor activity, 24 h; actives raise or lower the signal
In short: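 Multiplexed cis-element reporter assay in transiently transfected HepG2. Twenty-four hours post-dosing, RNA was reverse-transcribed, amplified, FAM-labelled, HpaI-digested and separated by CE. Activity gain or loss relative to DMSO.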

[16] = ATG_FoxO_CIS: Attagene CIS-FACTORIAL HepG2 Assay for human Forkhead box O (FoxO) (AID 2282943); conditions: HepG2 Attagene cis-reporter, FoxO element, mRNA; actives raise or lower the signal
In short: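 Values reflect reporter mRNA induction or loss in HepG2 cells 24 h post-dosing, fitted bidirectionally with DMSO as negative control and baseline. Detection used RT-PCR and fluorescence capillary electrophoresis.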

[17] = ATG_GATA_CIS: Attagene CIS-FACTORIAL HepG2 Assay for human GATA Binding Protein (AID 2282944); conditions: HepG2 GATA cis-element reporter, Attagene multiplex mRNA; actives raise or lower the signal
In short: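 Transient MRTU transfection, HepG2, 24 h compound exposure. Total RNA → oligo(dT) RT → PCR → 6-FAM primer extension → HpaI cut → CE. Bidirectional fit vs DMSO.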

[18] = ATG_GLI_CIS: Attagene CIS-FACTORIAL HepG2 Assay for human Zinc Finger Protein GLI1 (AID 2282945); conditions: HepG2, Attagene cis-factorial reporter mRNA, GLI element; actives raise or lower the signal
In short: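 HepG2 cells transiently transfected with cis-promoter multiplexed reporter units report endogenous transcription factor activity. After 24 h chemical exposure, reporter mRNA was quantified by RT-PCR, 6-FAM labelling, HpaI digestion and capillary electrophoresis, with bidirectional fitting against DMSO.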

[19] = ATG_ERE_CIS: Attagene CIS-FACTORIAL HepG2 Assay for Estrogen Response Element (ERE) (AID 2282940); conditions: HepG2 ERE cis-reporter, Attagene RNA transcript; actives raise or lower the signal
In short: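 Transient MRTU transfection of human HepG2; cis-element promoters; 24 h dosing; total RNA → RT (oligo dT) → PCR → 6-FAM primer extension → HpaI digest → CE fluorescence. Bidirectional fit, DMSO baseline.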

[20] = ATG_M_19_CIS: Attagene CIS-FACTORIAL HepG2 Assay for M19 Transcription Factor (Internal Marker) (AID 2282939); conditions: HepG2 Attagene CIS-FACTORIAL M19 internal marker reporter; actives raise or lower the signal
In short: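 Transfect HepG2 with MRTU reporter library → dose chemical, 24 h → isolate total RNA, reverse-transcribe with oligo(dT) → PCR, 6-FAM label, HpaI cut (2 h, 37 C) → capillary electrophoresis. Bidirectional fit vs DMSO.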

Measured: AC50

Sequence of Hepatocyte nuclear factor 3-beta (Homo sapiens) (Q9Y261 whole entry, looked up): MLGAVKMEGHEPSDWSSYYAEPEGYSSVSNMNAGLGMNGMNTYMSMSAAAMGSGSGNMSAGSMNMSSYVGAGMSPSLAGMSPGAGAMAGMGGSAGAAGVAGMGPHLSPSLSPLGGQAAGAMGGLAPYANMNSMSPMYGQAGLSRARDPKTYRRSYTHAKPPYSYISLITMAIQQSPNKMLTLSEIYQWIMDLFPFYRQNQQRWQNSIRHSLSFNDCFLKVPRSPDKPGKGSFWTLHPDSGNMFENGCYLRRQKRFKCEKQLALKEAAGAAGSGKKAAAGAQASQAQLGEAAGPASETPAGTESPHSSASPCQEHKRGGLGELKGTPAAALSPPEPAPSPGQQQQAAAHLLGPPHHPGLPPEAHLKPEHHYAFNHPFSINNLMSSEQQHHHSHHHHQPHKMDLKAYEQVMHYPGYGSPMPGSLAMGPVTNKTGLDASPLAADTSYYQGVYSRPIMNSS
Sequence of CCAAT/enhancer-binding protein beta (Homo sapiens) (P17676 whole entry, looked up): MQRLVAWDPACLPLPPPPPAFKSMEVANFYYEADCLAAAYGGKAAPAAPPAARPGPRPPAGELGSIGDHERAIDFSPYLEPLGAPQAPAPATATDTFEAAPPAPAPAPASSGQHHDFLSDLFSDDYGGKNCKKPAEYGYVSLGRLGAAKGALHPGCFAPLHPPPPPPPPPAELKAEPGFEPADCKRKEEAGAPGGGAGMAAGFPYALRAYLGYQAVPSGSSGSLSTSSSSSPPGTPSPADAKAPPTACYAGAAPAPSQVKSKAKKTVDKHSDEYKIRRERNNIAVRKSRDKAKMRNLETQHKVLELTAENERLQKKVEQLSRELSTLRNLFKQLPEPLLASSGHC
Sequence of Transcription factor E2F1 (Homo sapiens) (Q01094 whole entry, looked up): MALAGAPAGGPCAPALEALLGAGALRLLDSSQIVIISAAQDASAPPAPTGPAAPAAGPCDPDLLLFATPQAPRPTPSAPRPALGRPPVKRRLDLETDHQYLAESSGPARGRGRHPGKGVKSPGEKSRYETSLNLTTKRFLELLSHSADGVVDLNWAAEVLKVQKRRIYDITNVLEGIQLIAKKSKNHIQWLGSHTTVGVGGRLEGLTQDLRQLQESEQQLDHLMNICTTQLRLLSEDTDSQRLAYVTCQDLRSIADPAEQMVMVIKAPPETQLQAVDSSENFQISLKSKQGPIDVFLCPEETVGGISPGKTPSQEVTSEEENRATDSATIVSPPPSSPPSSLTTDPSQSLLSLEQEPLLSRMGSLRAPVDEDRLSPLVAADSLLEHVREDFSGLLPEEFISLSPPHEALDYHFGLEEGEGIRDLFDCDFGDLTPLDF
Sequence of Aryl hydrocarbon receptor (Homo sapiens) (P35869 whole entry, looked up): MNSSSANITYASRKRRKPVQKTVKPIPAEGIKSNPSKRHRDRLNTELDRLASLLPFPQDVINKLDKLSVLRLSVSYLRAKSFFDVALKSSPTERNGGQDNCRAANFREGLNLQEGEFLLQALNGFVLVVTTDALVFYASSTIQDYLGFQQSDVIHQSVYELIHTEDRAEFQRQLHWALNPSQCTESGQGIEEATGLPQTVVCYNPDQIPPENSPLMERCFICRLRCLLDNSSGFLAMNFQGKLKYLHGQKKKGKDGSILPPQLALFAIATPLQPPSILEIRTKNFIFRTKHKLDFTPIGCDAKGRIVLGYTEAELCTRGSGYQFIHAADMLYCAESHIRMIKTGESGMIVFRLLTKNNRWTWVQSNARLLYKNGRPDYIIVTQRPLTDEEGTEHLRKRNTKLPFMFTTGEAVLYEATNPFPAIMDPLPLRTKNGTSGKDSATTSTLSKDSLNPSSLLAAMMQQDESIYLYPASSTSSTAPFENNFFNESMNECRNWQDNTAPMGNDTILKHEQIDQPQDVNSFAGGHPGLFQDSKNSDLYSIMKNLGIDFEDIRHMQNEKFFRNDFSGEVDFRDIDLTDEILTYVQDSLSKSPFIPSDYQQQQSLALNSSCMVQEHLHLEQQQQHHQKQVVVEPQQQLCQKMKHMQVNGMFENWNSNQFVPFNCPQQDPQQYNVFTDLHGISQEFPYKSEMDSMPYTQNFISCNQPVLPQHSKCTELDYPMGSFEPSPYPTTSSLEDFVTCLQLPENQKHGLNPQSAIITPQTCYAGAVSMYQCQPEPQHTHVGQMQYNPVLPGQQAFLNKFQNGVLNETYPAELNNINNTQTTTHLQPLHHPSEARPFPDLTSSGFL
Sequence of Retinoic acid receptor alpha (Homo sapiens) (P10276 whole entry, looked up): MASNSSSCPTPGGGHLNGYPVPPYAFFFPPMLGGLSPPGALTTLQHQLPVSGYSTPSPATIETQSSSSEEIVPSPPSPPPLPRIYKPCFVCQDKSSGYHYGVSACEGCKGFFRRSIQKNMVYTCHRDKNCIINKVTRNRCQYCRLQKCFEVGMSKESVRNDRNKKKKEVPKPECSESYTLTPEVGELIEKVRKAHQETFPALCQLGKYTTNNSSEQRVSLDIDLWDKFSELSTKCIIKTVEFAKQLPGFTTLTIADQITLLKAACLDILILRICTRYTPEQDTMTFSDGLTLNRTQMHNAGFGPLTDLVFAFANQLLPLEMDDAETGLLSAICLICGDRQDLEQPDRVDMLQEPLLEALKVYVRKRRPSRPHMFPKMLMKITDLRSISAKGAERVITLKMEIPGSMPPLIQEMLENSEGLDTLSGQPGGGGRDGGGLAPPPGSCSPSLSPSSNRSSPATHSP

CC(O)CN(CCN(CC(C)O)CC(C)O)CC(C)O (stereo not drawn)
not listed: [19] | [20]
inactive: all other assays above

CC(C)CCO
not listed: [20]
inactive: all other assays above

CCn1nc(Cc2ccccc2)cc1C1CCN(C[C@H]2C[C@H](N(C)[C@@H](C(=O)O)C(C)C)C[C@@H]2c2cccc(F)c2)CC1
active: [4] 100 µM | [11] 79.3 µM | [13] 155 µM | [19] 5.55 µM
not listed: [20]
inactive: all other assays above

CNCc1ccc(NC(=O)c2c[nH]c3c2C(=O)CCC3)cc1
active: [5] 4.66 µM
not listed: [19] | [20]
inactive: all other assays above

CC(=O)c1ccc2c(c1)[C@H](NC(=O)c1ccc(F)cc1)[C@@H](O)C(C)(C)O2
not listed: [19]
inactive: all other assays above

Cc1ccc(S(=O)(=O)O)cc1C
not listed: [12]
inactive: all other assays above

CCOCCO
not listed: [19]
inactive: all other assays above

CCCCCCCCCCCCCCCO
active: [3] 56.6 µM | [4] 57.7 µM | [16] 175 µM
not listed: [19] | [20]
inactive: all other assays above

C1=CCCC=CCCC=CCC1
active: [3] 135 µM | [4] 100 µM | [6] 161 µM | [11] 76.6 µM
not listed: [19]
inactive: all other assays above

CC(C)c1cccc(C(C)C)c1N1C(=O)c2ccc(O)cc2C1=O
active: [1] 56 µM | [4] 12.1 µM | [6] 24.1 µM | [9] 5.9 µM | [13] 66.8 µM | [20] 182 µM | [18] 126 µM
not listed: [19]
inactive: all other assays above

COCCOc1cc2cc(C(=O)NC3CCN(C(C)C)CC3)n(CC(=O)Nc3ccc(Cl)cn3)c2cn1
active: [1] 100 µM | [4] 71.6 µM | [5] 6.53 µM | [9] 50.4 µM | [11] 100 µM | [13] 123 µM
not listed: [19] | [20]
inactive: all other assays above

CCc1cc(SCc2sc(-c3ccc(C(F)(F)F)cc3)nc2CN2CCN(c3ccc(OC)cc3)CC2)ccc1OCC(=O)O
active: [4] 3.68 µM | [5] 17.4 µM | [8] 18.2 µM | [10] 1.9 µM | [11] 11 µM | [13] 15.8 µM
not listed: [19] | [20]
inactive: all other assays above
